# VCAM1 TNFa inh = reduces TNF alpha induced VCAM1 expression in HUVEC. inhibition, % at 2 µM. actives 0.48% (n = 95,000). HUVEC TNFa-induced VCAM-1 immunofluorescence, high-content imaging;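 active = inhibition above the batch mean plus 3 SD, with images confirmed as a hit by eye, cut at about 37% in these data; inconclusive = inhibition above that limit but hit not confirmed in images; inactive = inhibition not above that limit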;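 note: 0% = TNF-stimulated DMSO wells and 100% = unstimulated control wells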
# TNFa cytotox = HUVEC cytotoxicity counter-screen, TNF alpha stimulated | HUVEC TNFalpha-stimulated, Hoechst cell count, imaging | cell count reduction, % at 2 µM | actives 0.17% (n = 93,000);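 active = cell count reduction exceeding the screen mean by over 5 SD, scaled to untreated wells per plate, cut at about 78% in these data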;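 note: cells counted after 24 h of TNF alpha exposure following the 1 h pretreatment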
# E-sel TNF inh = TNF alpha driven E-selectin expression inhibition; actives 0.71% (n = 120,000); inhibition, % at 2 µM; AID 1246; HUVEC TNFa-induced E-selectin immunofluorescence, high content;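 active = inhibition above the batch mean plus 3 SD, and confirmed as a hit on visual image review, cut at about 43% in these data; inconclusive = passes the inhibition cutoff but fails visual image review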;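 note: 0% = TNF-stimulated DMSO wells and 100% = unstimulated control wells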
# cytoskel mod = cytoskeleton assembly modification; HUVEC TNFa F-actin phalloidin imaging, high content; inhibition, % at 2 µM; actives 0.18% (n = 91,000); AID 836;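 active = inhibition above the batch mean plus 3 SD and confirmed as a hit by visual image inspection, cut at about 30% in these data, passing the limit was not always enough; inconclusive = above the inhibition threshold but rejected on visual inspection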
# * marks the source's active call; other numbers are inactive results; u = inconclusive; x = no result given. Most compounds without a hit are left out; they make up all but 1% or so of the library.
SMILES,VCAM1 TNFa inh,TNFa cytotox,E-sel TNF inh,cytoskel mod
O=C(Oc1ccc(/C=N/Nc2ccccc2)cc1)c1ccccc1,9.1,-9.6,57.9*,3.6
Cc1cc(C)nc(NS(=O)(=O)c2ccc(NC(=O)c3cccs3)cc2)n1,-4.0,13.8,2.0,-8.8
Brc1ccc(C2=Nn3c(nnc3-c3cccnc3)SC2)s1,2.2,-29.8,5.2,-0.2
Cn1nnnc1SCc1nnc(-c2ccc(Cl)cc2)o1,8.6,-45.6,63.0*,13.9
O=C(CCNc1cccc(Cl)c1)c1ccco1,x,x,-28.4,x
O=S1(=O)CCN(C(CO)c2ccccc2)CC1 (stereo not drawn),x,x,-11.4,x
COc1cc(-c2nnc3n2N=C(c2ccccc2)CS3)cc(OC)c1OC,54.3*,-1.9,-49.6,-40.7
CCCC(C(=O)NC1CCCC1)N(C(=O)Cn1nnc(-c2ccc(C)o2)n1)c1ccccc1OC (stereo not drawn),10.4,-21.3,x,16.9
CCOC(=O)c1nnn(-c2nonc2N)c1CSc1ccccn1,-5.5,-0.6,x,3.7
COc1ccc(C2=NNC(c3cccs3)=Nc3ccc(OC)cc32)cc1,8.6,-17.8,74.3*,-15.7
O=C(O)c1nn(-c2ccccc2)ccc1=O,16.1,-4.3,-26.6,-2.2
Cc1ccccc1-c1nc(CN2CCC(C(=O)NCCCN3CC(C)CC(C)C3)CC2)c(C)o1 (stereo not drawn),42.8*,-8.1,17.5,-36.2
Clc1ccc(C2=Nn3c(nnc3-c3cccnc3)SC2)s1,78.4*,72.1,x,-8.9
CC(C)OCCCNC(=O)c1cccs1,18.4,-0.4,-6.9,10.9
Cc1ccc(NC(=S)Nc2ccc(F)cc2)c(C)c1,x,x,-27.9,x
NC1=CC(=O)c2cccc3cccc1c23,43.3*,4.5,x,x
CC(C)NC(=O)CCn1nc(-c2ccc(Cl)cc2)c2ccccc2c1=O,x,x,-0.1,x
Cc1cccc2cc(C#N)c(SCC(=O)N3CCC(C)CC3)nc12,-12.9,7.0,6.7,46.6
CCN=c1sc2ccccc2n1CC(O)COc1ccccc1 (stereo not drawn),2.5,7.2,20.7,-13.3
CCOC(=O)C1=C(c2ccccc2)NC(=O)NC1c1ccc(O)c(OCC)c1 (stereo not drawn),x,x,-2.9,x
CCC(=O)N1c2ccc(S(=O)(=O)CCC(=O)N3CCn4c3nc3ccccc34)cc2CC1C (stereo not drawn),82.9*,84.0*,-21.5,-51.0
C1=C(c2ccc(-c3ccccc3)cc2)Nc2ncnn2C1c1ccco1 (stereo not drawn),-2.2,0.8,64.5*,1.6
COCCOC(=O)c1c(NC(=O)CN2CCOCC2)sc(C(N)=O)c1C,0.5,-7.5,71.8*,-13.6
O=c1cc(-c2ccccc2)nc(SCCOc2ccccc2Cl)[nH]1,x,x,-11.8,x
COc1cccc(CN2CCN(Cc3cccn3-c3cccnc3)CC2CCO)c1 (stereo not drawn),x,x,-41.6,x
SMILES,VCAM1 TNFa inh,TNFa cytotox,E-sel TNF inh,cytoskel mod
Cc1cc(NC(=O)C(=O)NCCN2CCN(C(=O)c3cccs3)CC2)ccc1Br,-0.9,-27.6,-0.5,34.4*
CCOC(=O)c1ccc(CC2S/C(=C(\C#N)C(C)=O)NC2=O)cc1 (stereo not drawn),10.6,-16.3,4.1,-5.7
CC(=O)c1ccc(Nc2cnn(C34CC5CC(CC(CC(=O)O)(C5)C3)C4)c(=O)c2Cl)cc1,x,x,-23.4,x
O=C(Nc1ccc(/C=C/c2nc3ccccc3o2)cc1)c1ccc(F)cc1,16.9,-16.0,-17.2,20.4
N/C(Cc1cccc2ccccc12)=N\OC(=O)c1ccc2c(c1)OCO2,x,x,83.5*,x
O=C(Cn1ncc2c1-c1ccccc1OC2)N1CCc2ccccc21,-10.3,-3.1,x,12.9
Cc1cc2cc(C=C(C#N)C#N)c(Cl)nc2cc1C,x,x,58.0*,x
COC(=O)CN(c1ccc(F)cc1)S(=O)(=O)c1ccc2c(c1)OCCO2,28.6,2.5,-1.4,96.3*
CC1=C(C(=O)Nc2ccccc2C)C(c2ccc(C)o2)N2C(=O)CSC2=N1 (stereo not drawn),1.7,-14.3,17.3,4.5
Cc1cc(OCc2ccc(F)cc2)nc(-c2ccccc2O)n1,94.8*,79.8*,x,-18.3
COc1cccc(NC(C)C(=O)Nc2cc([N+](=O)[O-])ccc2Cl)c1 (stereo not drawn),x,x,11.1,x
COc1ccc(NC(=O)C(=O)NCCN2CCN(C(=O)c3cccs3)CC2)cc1,12.0,-3.3,21.3,-4.2
COc1ccc2[nH]c(C)c(CCN3C(=O)C4C5C=CC(C5)C4C3=O)c2c1 (stereo not drawn),16.1,-30.3,70.2*,-3.1
CC1CCCN(C(=O)C2CCN(S(=O)(=O)c3cccc4cccnc34)CC2)C1 (stereo not drawn),4.2,-10.6,x,2.9
COc1cccc(C2NC(=O)NC(C)=C2C(=O)OCCSC)c1OC (stereo not drawn),1.4,-14.0,x,26.9
COc1ccc(-c2nc(CS(=O)CC(=O)NCc3cccnc3)c(C)o2)cc1 (stereo not drawn),18.5,82.2*,x,13.2
O=C(O)C1CC=CCC1C(=O)N1CCCC1 (stereo not drawn),82.2*,96.2*,5.8,13.6
